In PubChem BioAssay (NCATS):
“And” between values parts separate entries of the source, which are not always exact repeats. Identical values can stand only once. Inconclusive results are not listed. Entries that show only a call come without a potency. The source made the active and inactive calls. Unless noted, the call rests on the fitted dose curve; in most records, active means well fitted curve in the direction sought with a large enough effect; inconclusive means small, poorly fitted or top-dose-only effect, or another doubt; inactive means no such curve, though single readings can be large; an effect the other way counts as inactive or inconclusive.

How the values were obtained:
[1] = qHTS for differential inhibitors of proliferation of Plasmodium falciparum line 7G8 (AID 1815);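 further: parasite growth measured after three days of incubation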; further: potency means the concentration at half of the fitted maximal effect
[2] = qHTS for differential inhibitors of proliferation of Plasmodium falciparum line GB4 (AID 1816); details: Potency: Plasmodium falciparum GB4 proliferation inhibition;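 further: parasite growth measured after 72 h incubation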; further: potency means the concentration at half of the fitted maximal effect
[3] = qHTS for differential inhibitors of proliferation of Plasmodium falciparum line 3D7 (AID 1876); further: potency means the concentration at half of the fitted maximal effect
[4] = qHTS for differential inhibitors of proliferation of Plasmodium falciparum line D10 (AID 1877);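 further: parasites grown with compound for 72 h before DNA staining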; further: potency means the concentration at half of the fitted maximal effect
[5] = qHTS for differential inhibitors of proliferation of Plasmodium falciparum line Dd2 (AID 1882); details: Potency: Plasmodium falciparum Dd2 proliferation inhibition; further: nearly all actives have a fitted effect of over 65% in size; further: potency means the concentration at half of the fitted maximal effect
Summary of the method: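 SYBR Green DNA fluorescence (ex 485, em 535 nm) after overnight lysis quantifies parasite growth; compound exposure lasted 72 h at 37 C on infected red cells at 2.5% hematocrit, 0.3% parasitemia (final). Artemisinin 0.29 uM and vehicle wells define normalization.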

[6] = qHTS for differential inhibitors of proliferation of Plasmodium falciparum line W2 (AID 1883); details: Potency: Plasmodium falciparum W2 proliferation inhibition;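 further: parasites grown with compound for 72 h before lysis and staining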; further: potency means the concentration at half of the fitted maximal effect
[7] = qHTS Assay for Lipid Storage Modulators (AID 1519; calls by dose curve); details: Drosophila S3 cells, BODIPY lipid droplet/cell ratio, laser cytometry, cells loaded with oleic acid
Summary of the method: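 Cells seeded at 5,000 per well were treated with compounds over a concentration series and loaded with oleic acid (400 uM, as added). Lipid droplet fluorescence (488 nm excitation, 500-530 nm channel) was read by laser-scanning cytometry and normalized to 20 uM Triacsin C.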

[8] = target: Alpha-galactosidase A (Homo sapiens) (UniProt P06280); experiment: Counterscreen for Glucocerebrosidase Inhibitors: qHTS Assay for Human alpha-Galactosidase at pH 4.5 (AID 992)
Summary of the method: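 Steps: enzyme (2 nM final), then compound across 0.7 nM to 77 uM, then 80 uM fluorogenic galactopyranoside substrate; incubate 20 min at room temperature; quench at pH 10; measure fluorescence at 365/440 nm.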

[9] = target: alpha-glucosidase (Oryza sativa, rice) (UniProt Q653V4); experiment: Counterscreen for Glucocerebrosidase Inhibitors: qHTS Assay for Rice alpha-Glucosidase at pH 5.0 (AID 997)
Summary of the method: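 Endpoint fluorogenic assay at pH 5.0: compounds (0.7 nM to 77 uM) titrated against 4 nM rice enzyme and 400 uM 4-MU-alpha-glucoside for 20 min at room temperature; NaOH/glycine stop, read ex 365/em 440 nm, Hill-fitted AC50.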

[10] = target: Alpha-galactosidase (Coffea arabica) (UniProt Q42656); experiment: Counterscreen for Glucocerebrosidase Inhibitors: qHTS Assay for Coffee Bean alpha-Galactosidase at pH 5.9 (AID 998)
Summary of the method: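 In 50 mM citric acid pH 5.9 with 0.005% Tween-20, coffee bean enzyme hydrolyses 80 uM 4-MU alpha-D-galactopyranoside over 20 min at RT. Activity is normalized to controls; AC50 comes from Hill-modelled concentration-response data.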

[11] = Validation of Assay for Modulators of Lamin A Splicing (AID 1459; active means well fitted curve in the direction sought with a large enough effect in the signal ratio; the % refers to the signal ratio;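 further: cells exposed to compound for two days before reading; ratio rise marks activators and ratio drop marks inhibitors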)
Summary of the method: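 HeLa S3 lamin A-EGFP/DsRed2 stable clone, 600 cells/well, Opti-MEM 2% FBS; compounds by pin tool; 48 hrs, 37 °C/5% CO2; Acumen 488 nm scan, objects 10-100 um; GFP/RFP intensity ratio.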

[12] = target: DNA repair nuclease/redox regulator APEX1 (Homo sapiens) (UniProt P27695); experiment: qHTS Validation Assay for Inhibitors of the Human Apurinic/apyrimidinic Endonuclease 1 (APE1) (AID 1705;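 further: TAMRA fluorescence gain over two minutes as APE1 cuts a quenched THF abasic duplex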)
Summary of the method: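 qHTS, 1536-well. APE1 + cpd 15 min RT → 50 nM TAMRA/BHQ-2 THF-abasic dsDNA substrate → kinetic fluorescence, 3 reads/60 s; delta(read3−read1) = reaction progress. No-enzyme buffer = negative control.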

[13] = Counterscreen for APE1 Inhibitors: Fluorescent Dye Displacement Validation Assay (AID 1707)
Summary of the method: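 Reaction mixture of 250 nM Thiazole Orange and 50 nM double-stranded abasic-site DNA was dispensed, compounds were pin-transferred, and fluorescence was read at endpoint (480 nm ex, 540 nm em). Reduced fluorescence indicated dye displacement by DNA binding.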

[14] = target: Endonuclease 4 (Escherichia coli (strain K12)) (UniProt P0A6C1); experiment: Counterscreen for APE1 Inhibitors: qHTS Validation Assay for Inhibitors of Endonuclease IV (AID 1708)
Summary of the method: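 Enzyme (2 nM) + compound, 15 min RT; add 50 nM TAMRA/BHQ-2 THF-site dsDNA; kinetic read ex525/em598, 3 reads/60 s; activity = read 3 − read 1. Buffer Tris pH 7.5, 50 mM NaCl, 2 mM MgCl2, DTT, Tween-20.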

[15] = measured here: cell count channel max response
[16] = measured here: lipid channel max response

Alpha-galactosidase (Coffea arabica), sequence (Q42656 whole entry, looked up): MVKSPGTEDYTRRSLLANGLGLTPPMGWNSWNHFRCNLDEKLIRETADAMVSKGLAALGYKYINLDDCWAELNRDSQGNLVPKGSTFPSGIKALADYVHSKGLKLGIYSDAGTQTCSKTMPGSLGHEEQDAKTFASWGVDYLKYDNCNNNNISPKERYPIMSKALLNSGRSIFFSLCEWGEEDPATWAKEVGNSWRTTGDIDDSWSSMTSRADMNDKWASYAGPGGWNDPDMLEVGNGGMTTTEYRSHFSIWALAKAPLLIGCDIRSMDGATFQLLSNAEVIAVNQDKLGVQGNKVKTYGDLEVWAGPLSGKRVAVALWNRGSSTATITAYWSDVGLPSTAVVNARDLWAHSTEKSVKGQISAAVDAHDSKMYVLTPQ
Alpha-galactosidase A (Homo sapiens), sequence (P06280 whole entry, looked up): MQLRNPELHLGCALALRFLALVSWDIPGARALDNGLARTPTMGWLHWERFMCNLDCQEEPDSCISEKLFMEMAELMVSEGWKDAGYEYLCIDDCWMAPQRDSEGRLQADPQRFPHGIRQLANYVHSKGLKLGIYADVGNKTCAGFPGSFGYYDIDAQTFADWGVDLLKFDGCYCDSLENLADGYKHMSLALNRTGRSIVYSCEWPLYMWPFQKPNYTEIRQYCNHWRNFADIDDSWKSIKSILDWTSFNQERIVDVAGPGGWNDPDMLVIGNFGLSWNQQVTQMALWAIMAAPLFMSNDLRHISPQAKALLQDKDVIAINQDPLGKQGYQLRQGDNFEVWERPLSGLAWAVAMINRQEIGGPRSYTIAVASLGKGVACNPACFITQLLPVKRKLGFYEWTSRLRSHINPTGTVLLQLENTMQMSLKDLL
DNA repair nuclease/redox regulator APEX1 (Homo sapiens), sequence (P27695 whole entry, looked up): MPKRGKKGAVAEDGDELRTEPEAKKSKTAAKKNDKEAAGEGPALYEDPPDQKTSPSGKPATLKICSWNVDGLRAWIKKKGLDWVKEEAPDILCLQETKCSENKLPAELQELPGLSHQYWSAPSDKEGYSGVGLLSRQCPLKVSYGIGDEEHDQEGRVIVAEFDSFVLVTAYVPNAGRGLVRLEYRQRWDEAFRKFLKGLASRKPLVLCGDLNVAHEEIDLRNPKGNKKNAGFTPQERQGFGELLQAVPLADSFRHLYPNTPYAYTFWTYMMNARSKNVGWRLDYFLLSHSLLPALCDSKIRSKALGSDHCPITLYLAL

Which Potency [1] does the source give for `C[N+](C)(C)CCCCCCCCCC[N+](C)(C)C` here?
Its Potency is 5010 nM (active).

And the Potency [2]?
Its Potency is 3980 nM (active).

What about the Potency [3] of the same compound?
Its Potency is 355 nM (active).

And the Potency [4]?
The Potency was 1260 nM (active).

What about the Potency [5] of the same compound?
The Potency was 10000 nM (active).

What about the Potency [6] of the same compound?
Its Potency is 562 nM (active).

Which activity change, negative = inhibition ([7]; at 57.5 µM (top of the series)) does the source give for `O=C(NC(=O)c1c(F)cccc1F)Nc1cc(Cl)c(OC(F)(F)C(F)C(F)(F)F)cc1Cl` (stereo not given) here?
The activity change, negative = inhibition was -23.4% (inactive).

What about the max response [7, 15] of the same compound?
The max response was 4.92%.

What about the max response [7, 16] of the same compound?
The max response was -17.8%.

Which activity change, negative = inhibition ([7]; at 57.5 µM (top of the series)) does the source give for `CCNc1nc(Cl)nc(NCC)n1` here?
The activity change, negative = inhibition was 6.1% (inactive).

And the max response [7, 15]?
Its max response is 11.4%.

And the max response [7, 16]?
The max response was 16.8%.

With `CCCCCCCCC(=O)NCc1ccc(O)c(OC)c1` as the compound, how does the outcome [8] read?
Its outcome is “inactive”.

And the outcome [9]?
The outcome was “inactive”.

And the outcome [10]?
The outcome was “inactive”.

And the outcome [11]?
The outcome was “inactive”.

What about the activity change, negative = inhibition ([7]; at 57.5 µM (top of the series)) of the same compound?
The activity change, negative = inhibition was -0.202% (inactive) and 0.982% (inactive).

And the max response [7, 15]?
Its max response is 1.44% and 21.8%.

And the max response [7, 16]?
The max response was 3.12% and 22.1%.

And the outcome [12]?
Its outcome is “inactive”.

What about the outcome [13] of the same compound?
Its outcome is “inactive”.

And the Potency [1]?
The Potency was “inactive”.

And the Potency [4]?
Its Potency is “inactive”.

What about the Potency [5] of the same compound?
Its Potency is “inactive”.

Which activity change, negative = inhibition ([7]; at 25.7 µM (top of the series)) does the source give for `O=C(CCCN1CCC(n2c(=O)[nH]c3ccccc32)CC1)c1ccc(F)cc1` here?
The activity change, negative = inhibition was 0.264% (inactive).

What about the max response [7, 15] of the same compound?
The max response was -5.85%.

What about the max response [7, 16] of the same compound?
Its max response is -3.11%.

Which results are given for `C[C@H](N)[C@H](O)c1ccc(O)c(O)c1`?
outcome [8]: inactive; outcome [9]: inactive; outcome [10]: inactive; activity change, negative = inhibition ([7]; at 25.7 µM (top of the series)): -2.9% (inactive); max response [7, 15]: -12%; max response [7, 16]: -13.5%

For `COC(=O)C1=CCCN(C)C1`, which outcome [8] is on record?
The outcome was “inactive”.

And the outcome [9]?
The outcome was “inactive”.

And the activity change, negative = inhibition ([7]; at 25.7 µM (top of the series))?
The activity change, negative = inhibition was 0.438% (inactive).

What about the activity change, negative = inhibition ([7]; at 57.5 µM (top of the series)) of the same compound?
The activity change, negative = inhibition was 7.06% (inactive) and -4.88% (inactive).

What about the max response [7, 15] of the same compound?
Its max response is 20.3% and 3.22% and -69.9%.

And the max response [7, 16]?
Its max response is 21.3% and 16.2% and -73.3%.

What about the outcome [12] of the same compound?
The outcome was “inactive”.

What about the outcome [13] of the same compound?
Its outcome is “inactive”.

And the outcome [14]?
The outcome was “inactive”.

What about the Potency [1] of the same compound?
Its Potency is “inactive”.

What about the Potency [2] of the same compound?
The Potency was “inactive”.

And the Potency [3]?
The Potency was “inactive”.

And the Potency [4]?
The Potency was “inactive”.

And the Potency [5]?
The Potency was “inactive”.

With `COc1ccc(CN2CCNCC2)c(OC)c1OC` as the compound, how does the activity change, negative = inhibition ([7]; at 25.7 µM (top of the series)) read?
The activity change, negative = inhibition was -1.99% (inactive).

And the max response [7, 15]?
Its max response is -6.25%.

And the max response [7, 16]?
The max response was -8.59%.

Which outcome [8] does the source give for `COc1ccc(C(=O)N2CCCC2=O)cc1` here?
The outcome was “inactive”.

And the outcome [9]?
The outcome was “inactive”.

What about the outcome [10] of the same compound?
The outcome was “inactive”.

And the activity change, negative = inhibition ([7]; at 57.5 µM (top of the series))?
The activity change, negative = inhibition was -0.445% (inactive).

What about the max response [7, 15] of the same compound?
The max response was 21.4%.

What about the max response [7, 16] of the same compound?
Its max response is 19.3%.

What about the outcome [12] of the same compound?
Its outcome is “inactive”.

What about the outcome [13] of the same compound?
Its outcome is “inactive”.

And the outcome [14]?
The outcome was “inactive”.

And the Potency [1]?
The Potency was “inactive”.

And the Potency [2]?
Its Potency is “inactive”.

And the Potency [3]?
Its Potency is “inactive”.

What about the Potency [4] of the same compound?
Its Potency is “inactive”.

What about the Potency [5] of the same compound?
Its Potency is “inactive”.

What about the Potency [6] of the same compound?
The Potency was “inactive”.
